# Legend:
# Test in all cases: DAPPL (digital affinity profiling via proximity ligation, sequencing); 10 mM Tris-HCl pH 7.5, 50 mM NaCl, 1 mM DTT, 4% glycerol, room temperature, 30 min; GST-TFs on glutathione beads, 16-mer random dsDNA library, 0.1% formaldehyde crosslink after washing; high values mean tight binding
# FLI1 = molecular target: T1, FLI1 (Homo sapiens, UniProt Q01543 1-452); conditions: protein: recombinant; tags: N-terminal GST; dsDNA, one strand shown
# T1 sequence: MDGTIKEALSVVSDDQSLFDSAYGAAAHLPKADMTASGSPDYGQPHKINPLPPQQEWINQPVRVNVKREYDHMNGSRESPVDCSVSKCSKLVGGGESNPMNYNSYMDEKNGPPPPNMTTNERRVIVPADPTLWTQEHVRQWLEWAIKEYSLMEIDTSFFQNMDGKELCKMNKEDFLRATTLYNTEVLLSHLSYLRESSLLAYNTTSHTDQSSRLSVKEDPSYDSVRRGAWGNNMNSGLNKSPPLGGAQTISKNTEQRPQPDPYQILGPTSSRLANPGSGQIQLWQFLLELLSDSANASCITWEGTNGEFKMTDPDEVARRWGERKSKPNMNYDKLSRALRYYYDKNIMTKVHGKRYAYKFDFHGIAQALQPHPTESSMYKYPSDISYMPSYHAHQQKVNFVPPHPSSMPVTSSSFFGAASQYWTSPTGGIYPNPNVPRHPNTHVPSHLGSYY
# In short: (§1)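 Pools were built from human transcription factors expressed in yeast as GST fusions, captured on glutathione beads and DNA-barcoded, along with a tag-only sample. Incubation with 200 nmole of a 16-mer random double-stranded DNA library lasted 30 min at room temperature in Tris/NaCl/DTT/glycerol buffer, and was followed by washing, 0.1% formaldehyde crosslinking, proximity ligation, PCR amplification and Illumina NextSeq500 sequencing. Binding signal is the quotient of each hexamer's read frequency for a factor and its frequency for the tag-only sample.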
# ELK1 = molecular target: T2, ELK1 (Homo sapiens, UniProt P19419 1-428); conditions: protein: recombinant; tags: N-terminal GST; dsDNA, one strand shown
# T2 sequence: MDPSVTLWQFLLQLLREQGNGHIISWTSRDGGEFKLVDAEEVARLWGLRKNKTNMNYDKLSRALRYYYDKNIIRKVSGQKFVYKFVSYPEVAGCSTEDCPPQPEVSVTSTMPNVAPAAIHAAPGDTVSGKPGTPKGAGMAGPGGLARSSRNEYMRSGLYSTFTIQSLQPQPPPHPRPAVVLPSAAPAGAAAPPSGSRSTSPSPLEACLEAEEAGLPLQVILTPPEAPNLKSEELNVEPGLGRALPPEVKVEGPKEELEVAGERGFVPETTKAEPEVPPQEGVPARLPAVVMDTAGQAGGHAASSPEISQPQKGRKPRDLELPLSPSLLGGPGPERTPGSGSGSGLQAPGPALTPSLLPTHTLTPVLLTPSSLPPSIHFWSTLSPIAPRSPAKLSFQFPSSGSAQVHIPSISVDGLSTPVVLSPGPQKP
# In short: as §1
# GABPA = molecular target: T3, GABPA (Homo sapiens, UniProt Q06546 1-454); conditions: protein: recombinant; tags: N-terminal GST; dsDNA, one strand shown
# T3 sequence: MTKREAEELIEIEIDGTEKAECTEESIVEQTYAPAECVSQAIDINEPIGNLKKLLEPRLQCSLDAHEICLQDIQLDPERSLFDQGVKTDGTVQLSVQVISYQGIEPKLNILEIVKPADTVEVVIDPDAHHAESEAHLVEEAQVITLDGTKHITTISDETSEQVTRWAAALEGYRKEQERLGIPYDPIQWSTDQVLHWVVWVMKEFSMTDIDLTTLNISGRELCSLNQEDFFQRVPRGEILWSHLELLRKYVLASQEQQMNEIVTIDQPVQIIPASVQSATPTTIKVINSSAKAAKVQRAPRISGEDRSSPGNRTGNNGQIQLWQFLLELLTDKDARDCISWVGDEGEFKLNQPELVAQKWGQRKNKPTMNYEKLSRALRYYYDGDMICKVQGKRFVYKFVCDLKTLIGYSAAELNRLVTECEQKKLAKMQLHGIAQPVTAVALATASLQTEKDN
# In short: as §1
# ERG = molecular target: T4, ERG (Homo sapiens, UniProt P11308 1-479); conditions: protein: recombinant; tags: N-terminal GST; dsDNA, one strand shown
# T4 sequence: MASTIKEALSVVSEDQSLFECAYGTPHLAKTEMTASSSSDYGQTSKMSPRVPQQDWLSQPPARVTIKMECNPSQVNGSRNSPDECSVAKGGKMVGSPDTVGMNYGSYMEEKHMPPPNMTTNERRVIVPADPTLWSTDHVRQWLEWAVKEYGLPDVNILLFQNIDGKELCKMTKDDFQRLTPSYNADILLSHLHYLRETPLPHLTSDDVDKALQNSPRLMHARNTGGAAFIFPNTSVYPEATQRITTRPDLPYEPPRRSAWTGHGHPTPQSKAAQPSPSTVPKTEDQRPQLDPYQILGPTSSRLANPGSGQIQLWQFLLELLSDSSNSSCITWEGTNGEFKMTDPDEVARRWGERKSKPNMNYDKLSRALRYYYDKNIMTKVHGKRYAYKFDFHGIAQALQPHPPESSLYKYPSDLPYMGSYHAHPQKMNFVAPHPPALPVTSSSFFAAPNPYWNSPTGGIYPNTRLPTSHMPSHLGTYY
# In short: as §1
# ELF1 = ELF1 (Homo sapiens, UniProt P32519 1-619); conditions: protein: recombinant; tags: N-terminal GST; dsDNA, one strand shown
# Sequence of ELF1 (P32519 whole entry): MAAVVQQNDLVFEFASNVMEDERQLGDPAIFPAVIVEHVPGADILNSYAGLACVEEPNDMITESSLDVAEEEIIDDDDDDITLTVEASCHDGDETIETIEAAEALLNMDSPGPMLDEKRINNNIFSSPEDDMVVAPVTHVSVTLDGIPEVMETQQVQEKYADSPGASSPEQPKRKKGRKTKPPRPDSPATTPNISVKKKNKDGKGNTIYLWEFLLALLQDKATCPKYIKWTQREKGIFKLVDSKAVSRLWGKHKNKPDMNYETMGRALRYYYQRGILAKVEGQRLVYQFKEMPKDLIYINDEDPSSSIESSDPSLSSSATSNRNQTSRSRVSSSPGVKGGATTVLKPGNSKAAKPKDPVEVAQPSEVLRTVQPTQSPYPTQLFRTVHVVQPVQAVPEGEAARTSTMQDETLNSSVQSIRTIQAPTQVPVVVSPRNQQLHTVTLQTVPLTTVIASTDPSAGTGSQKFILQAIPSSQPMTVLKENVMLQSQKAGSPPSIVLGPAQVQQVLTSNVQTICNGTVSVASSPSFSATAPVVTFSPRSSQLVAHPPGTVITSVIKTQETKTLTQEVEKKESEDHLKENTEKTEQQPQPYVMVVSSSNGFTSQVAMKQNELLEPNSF
# In short: as §1
# EHF = molecular target: T5, EHF (Homo sapiens, UniProt Q9NZC4 1-300); conditions: protein: recombinant; tags: N-terminal GST; dsDNA, one strand shown
# T5 sequence: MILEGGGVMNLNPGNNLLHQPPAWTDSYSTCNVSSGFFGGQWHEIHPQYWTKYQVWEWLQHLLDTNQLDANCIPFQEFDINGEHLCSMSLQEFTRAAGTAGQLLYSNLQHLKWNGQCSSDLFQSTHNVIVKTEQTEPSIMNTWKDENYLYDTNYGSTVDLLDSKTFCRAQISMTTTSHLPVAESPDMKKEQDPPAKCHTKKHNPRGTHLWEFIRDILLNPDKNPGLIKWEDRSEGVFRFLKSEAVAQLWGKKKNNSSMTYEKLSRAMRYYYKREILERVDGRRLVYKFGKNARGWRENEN
# In short: as §1
# SPI1 = SPI1 (Homo sapiens, UniProt P17947 1-270); conditions: protein: recombinant; tags: N-terminal GST; dsDNA, one strand shown
# In short: as §1
# SPIB = SPIB (Homo sapiens, UniProt Q01892 1-262); conditions: protein: recombinant; tags: N-terminal GST; dsDNA, one strand shown
# Sequence of SPIB (Q01892 whole entry): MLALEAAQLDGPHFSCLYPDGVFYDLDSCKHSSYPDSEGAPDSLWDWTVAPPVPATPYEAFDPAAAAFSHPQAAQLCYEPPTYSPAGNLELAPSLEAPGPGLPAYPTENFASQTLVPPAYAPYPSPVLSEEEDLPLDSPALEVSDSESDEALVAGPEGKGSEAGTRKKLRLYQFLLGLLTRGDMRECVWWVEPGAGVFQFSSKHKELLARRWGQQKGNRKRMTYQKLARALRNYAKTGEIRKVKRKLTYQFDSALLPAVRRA
# In short: as §1
# ELK3 = molecular target: T6, ELK3 (Homo sapiens, UniProt P41970 1-407); conditions: protein: recombinant; tags: N-terminal GST; dsDNA, one strand shown
# T6 sequence: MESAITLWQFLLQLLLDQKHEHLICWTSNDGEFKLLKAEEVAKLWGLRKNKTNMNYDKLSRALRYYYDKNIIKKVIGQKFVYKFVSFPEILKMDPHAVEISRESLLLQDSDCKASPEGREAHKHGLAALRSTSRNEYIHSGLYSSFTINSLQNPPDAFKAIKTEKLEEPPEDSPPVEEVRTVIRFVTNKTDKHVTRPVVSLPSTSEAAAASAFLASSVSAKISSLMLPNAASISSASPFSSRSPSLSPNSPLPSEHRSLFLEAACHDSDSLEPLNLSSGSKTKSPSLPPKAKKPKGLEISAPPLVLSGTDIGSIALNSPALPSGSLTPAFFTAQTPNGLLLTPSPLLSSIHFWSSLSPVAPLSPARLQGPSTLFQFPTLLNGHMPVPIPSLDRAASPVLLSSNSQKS
# In short: as §1
# FEV = molecular target: T7, FEV (Homo sapiens, UniProt Q99581 1-238); conditions: protein: recombinant; tags: N-terminal GST; dsDNA, one strand shown
# T7 sequence: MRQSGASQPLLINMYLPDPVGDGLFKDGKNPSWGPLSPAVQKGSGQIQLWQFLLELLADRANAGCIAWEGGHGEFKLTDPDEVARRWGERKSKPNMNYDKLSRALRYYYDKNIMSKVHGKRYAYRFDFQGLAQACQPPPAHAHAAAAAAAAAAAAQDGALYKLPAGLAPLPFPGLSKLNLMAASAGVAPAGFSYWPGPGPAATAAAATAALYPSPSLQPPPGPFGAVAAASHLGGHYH
# In short: as §1
# ETV5 = ETV5 (Homo sapiens, UniProt P41161 1-510); conditions: protein: recombinant; tags: N-terminal GST; dsDNA, one strand shown
# Sequence of ETV5 (P41161 whole entry): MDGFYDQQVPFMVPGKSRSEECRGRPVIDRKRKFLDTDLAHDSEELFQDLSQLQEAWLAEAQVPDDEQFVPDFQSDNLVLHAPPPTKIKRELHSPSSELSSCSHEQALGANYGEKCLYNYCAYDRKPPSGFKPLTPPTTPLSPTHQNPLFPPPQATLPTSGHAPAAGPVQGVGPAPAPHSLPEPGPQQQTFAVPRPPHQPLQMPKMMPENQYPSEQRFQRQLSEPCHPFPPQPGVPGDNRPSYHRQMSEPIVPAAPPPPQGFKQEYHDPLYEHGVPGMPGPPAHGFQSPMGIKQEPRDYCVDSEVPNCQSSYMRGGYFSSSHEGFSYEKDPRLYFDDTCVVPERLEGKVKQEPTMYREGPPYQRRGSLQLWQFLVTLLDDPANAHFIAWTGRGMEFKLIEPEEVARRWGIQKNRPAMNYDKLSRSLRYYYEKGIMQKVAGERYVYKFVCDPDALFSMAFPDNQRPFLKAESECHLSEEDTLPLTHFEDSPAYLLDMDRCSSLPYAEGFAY
# In short: as §1
# HSF1 = HSF1 (Homo sapiens, UniProt Q00613 1-529); conditions: protein: recombinant; tags: N-terminal GST; chain copies: 3; dsDNA, one strand shown
# Sequence of HSF1 (Q00613 whole entry): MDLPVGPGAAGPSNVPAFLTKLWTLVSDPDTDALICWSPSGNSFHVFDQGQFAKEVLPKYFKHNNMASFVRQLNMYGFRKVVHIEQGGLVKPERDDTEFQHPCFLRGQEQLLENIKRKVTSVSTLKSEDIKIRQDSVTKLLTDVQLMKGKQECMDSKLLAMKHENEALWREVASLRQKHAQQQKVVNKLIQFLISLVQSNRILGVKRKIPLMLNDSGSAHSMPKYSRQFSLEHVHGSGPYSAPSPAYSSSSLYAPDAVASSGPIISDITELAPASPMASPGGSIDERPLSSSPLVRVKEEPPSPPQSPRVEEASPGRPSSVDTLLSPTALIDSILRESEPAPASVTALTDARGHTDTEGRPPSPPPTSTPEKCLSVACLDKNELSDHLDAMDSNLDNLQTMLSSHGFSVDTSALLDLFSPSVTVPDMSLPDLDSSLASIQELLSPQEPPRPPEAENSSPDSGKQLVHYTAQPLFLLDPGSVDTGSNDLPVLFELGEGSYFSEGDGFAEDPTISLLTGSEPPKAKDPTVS
# In short: as §1
# SPIC = molecular target: T8, SPIC (Homo sapiens, UniProt Q8N5J4 1-248); conditions: protein: recombinant; tags: N-terminal GST; dsDNA, one strand shown
# T8 sequence: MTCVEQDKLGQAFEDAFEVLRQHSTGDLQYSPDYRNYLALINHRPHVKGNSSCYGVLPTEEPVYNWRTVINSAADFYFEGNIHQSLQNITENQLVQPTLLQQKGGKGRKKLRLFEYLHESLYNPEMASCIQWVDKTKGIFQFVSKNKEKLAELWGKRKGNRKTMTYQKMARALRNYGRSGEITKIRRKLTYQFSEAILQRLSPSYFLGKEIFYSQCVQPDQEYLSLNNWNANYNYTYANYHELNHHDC
# In short: as §1
# ELF4 = ELF4 (Homo sapiens, UniProt Q99607 1-663); conditions: protein: recombinant; tags: N-terminal GST; dsDNA, one strand shown
# Sequence of ELF4 (Q99607 whole entry): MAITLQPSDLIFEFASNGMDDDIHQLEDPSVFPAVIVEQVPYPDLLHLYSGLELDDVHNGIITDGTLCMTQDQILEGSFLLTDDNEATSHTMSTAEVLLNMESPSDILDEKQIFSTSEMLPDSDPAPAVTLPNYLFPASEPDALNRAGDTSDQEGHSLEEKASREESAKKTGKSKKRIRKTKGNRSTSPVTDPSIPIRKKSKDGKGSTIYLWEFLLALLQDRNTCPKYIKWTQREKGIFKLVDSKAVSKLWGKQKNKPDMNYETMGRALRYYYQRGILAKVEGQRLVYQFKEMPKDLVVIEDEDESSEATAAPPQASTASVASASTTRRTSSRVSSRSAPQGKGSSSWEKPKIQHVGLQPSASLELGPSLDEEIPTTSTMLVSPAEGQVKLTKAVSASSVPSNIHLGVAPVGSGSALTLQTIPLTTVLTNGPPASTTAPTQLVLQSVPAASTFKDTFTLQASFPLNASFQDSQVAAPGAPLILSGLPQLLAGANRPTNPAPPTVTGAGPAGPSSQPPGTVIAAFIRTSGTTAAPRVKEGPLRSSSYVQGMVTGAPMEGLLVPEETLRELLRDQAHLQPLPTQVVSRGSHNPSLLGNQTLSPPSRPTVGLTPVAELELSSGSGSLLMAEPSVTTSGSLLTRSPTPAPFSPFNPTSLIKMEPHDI
# In short: as §1
# ELK4 = molecular target: T9, ELK4 (Homo sapiens, UniProt P28324-2 1-405); conditions: protein: recombinant; tags: N-terminal GST; dsDNA, one strand shown
# T9 sequence: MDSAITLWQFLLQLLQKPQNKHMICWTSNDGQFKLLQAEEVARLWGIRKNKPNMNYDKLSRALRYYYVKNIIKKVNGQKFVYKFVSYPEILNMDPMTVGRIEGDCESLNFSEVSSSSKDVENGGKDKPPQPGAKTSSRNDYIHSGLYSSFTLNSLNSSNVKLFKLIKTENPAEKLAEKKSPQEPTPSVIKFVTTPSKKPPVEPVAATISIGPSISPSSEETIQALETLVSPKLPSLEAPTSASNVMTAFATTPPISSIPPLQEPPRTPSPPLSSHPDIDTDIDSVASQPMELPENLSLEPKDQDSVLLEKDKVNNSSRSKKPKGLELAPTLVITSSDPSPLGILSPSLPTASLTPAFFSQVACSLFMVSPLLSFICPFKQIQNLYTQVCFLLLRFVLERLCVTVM
# In short: as §1
# ETV2 = molecular target: T10, ETV2 (Homo sapiens, UniProt O00321 1-342); conditions: protein: recombinant; tags: N-terminal GST; dsDNA, one strand shown
# T10 sequence: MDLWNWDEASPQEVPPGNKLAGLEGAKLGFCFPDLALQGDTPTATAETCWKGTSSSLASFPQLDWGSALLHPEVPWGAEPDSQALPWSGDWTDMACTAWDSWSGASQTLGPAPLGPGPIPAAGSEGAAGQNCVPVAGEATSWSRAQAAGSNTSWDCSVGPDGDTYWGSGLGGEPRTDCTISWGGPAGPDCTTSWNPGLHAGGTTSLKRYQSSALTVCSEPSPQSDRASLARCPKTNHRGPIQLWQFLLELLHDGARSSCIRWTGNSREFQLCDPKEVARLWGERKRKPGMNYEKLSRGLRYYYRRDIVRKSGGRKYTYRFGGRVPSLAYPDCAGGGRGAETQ
# In short: as §1
# ELF3 = molecular target: T11, ELF3 (Homo sapiens, UniProt P78545 1-371); conditions: protein: recombinant; tags: N-terminal GST; dsDNA, one strand shown
# T11 sequence: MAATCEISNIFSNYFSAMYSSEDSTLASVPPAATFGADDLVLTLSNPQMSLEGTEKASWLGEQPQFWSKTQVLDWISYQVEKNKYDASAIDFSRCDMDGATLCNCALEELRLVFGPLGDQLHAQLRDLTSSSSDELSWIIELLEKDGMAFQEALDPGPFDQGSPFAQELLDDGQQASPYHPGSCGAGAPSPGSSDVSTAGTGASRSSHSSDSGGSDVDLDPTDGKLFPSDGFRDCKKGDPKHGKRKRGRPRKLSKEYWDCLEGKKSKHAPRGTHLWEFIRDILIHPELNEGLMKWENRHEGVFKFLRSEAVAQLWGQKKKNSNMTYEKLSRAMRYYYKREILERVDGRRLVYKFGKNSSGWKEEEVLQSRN
# In short: as §1
# ETV1 = ETV1 (Homo sapiens, UniProt P50549 1-477); conditions: protein: recombinant; tags: N-terminal GST; dsDNA, one strand shown
# Sequence of ETV1 (P50549 whole entry): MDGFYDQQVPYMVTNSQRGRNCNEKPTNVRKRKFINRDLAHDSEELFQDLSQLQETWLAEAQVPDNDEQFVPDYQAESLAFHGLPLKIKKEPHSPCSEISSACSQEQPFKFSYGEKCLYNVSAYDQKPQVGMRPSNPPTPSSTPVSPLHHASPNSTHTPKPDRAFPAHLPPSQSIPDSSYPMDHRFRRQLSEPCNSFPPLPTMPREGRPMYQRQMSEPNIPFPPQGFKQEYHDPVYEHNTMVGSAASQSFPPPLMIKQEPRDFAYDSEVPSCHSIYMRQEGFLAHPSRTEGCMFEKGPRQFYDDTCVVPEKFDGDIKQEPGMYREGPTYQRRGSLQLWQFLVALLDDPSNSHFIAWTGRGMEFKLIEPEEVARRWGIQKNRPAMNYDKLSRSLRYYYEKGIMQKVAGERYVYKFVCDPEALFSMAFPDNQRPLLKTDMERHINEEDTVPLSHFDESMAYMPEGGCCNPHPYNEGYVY
# In short: as §1
sequence,measurement,setting,value
CGACAT,binding signal,FLI1,"1.37 fold enrichment (6-mer frequency, TF over GST control)"
same,binding signal,ELK1,"1.23 fold enrichment (6-mer frequency, TF over GST control)"
same,binding signal,GABPA,"1.25 fold enrichment (6-mer frequency, TF over GST control)"
same,binding signal,ERG,"1.31 fold enrichment (6-mer frequency, TF over GST control)"
same,binding signal,ELF1,"1.25 fold enrichment (6-mer frequency, TF over GST control)"
same,binding signal,EHF,"1.26 fold enrichment (6-mer frequency, TF over GST control)"
same,binding signal,SPI1,"1.27 fold enrichment (6-mer frequency, TF over GST control)"
same,binding signal,SPIB,"1.3 fold enrichment (6-mer frequency, TF over GST control)"
same,binding signal,ELK3,"1.4 fold enrichment (6-mer frequency, TF over GST control)"
same,binding signal,FEV,"1.31 fold enrichment (6-mer frequency, TF over GST control)"
same,binding signal,ETV5,"1.26 fold enrichment (6-mer frequency, TF over GST control)"
same,binding signal,HSF1,"1.07 fold enrichment (6-mer frequency, TF over GST control)"
same,binding signal,SPIC,"1.32 fold enrichment (6-mer frequency, TF over GST control)"
same,binding signal,ELF4,"1.32 fold enrichment (6-mer frequency, TF over GST control)"
same,binding signal,ELK4,"1.3 fold enrichment (6-mer frequency, TF over GST control)"
same,binding signal,ETV2,"1.26 fold enrichment (6-mer frequency, TF over GST control)"
same,binding signal,ELF3,"1.42 fold enrichment (6-mer frequency, TF over GST control)"
same,binding signal,ETV1,"1.37 fold enrichment (6-mer frequency, TF over GST control)"

# Reference: paper PMC7862700, “An all-to-all approach to the identification of sequence-specific readers for epigenetic DNA modifications on cytosine”
